# Results reported in PubChem BioAssay AID602127 (Broad Institute, 2011).
# Results with a measured potency or affinity are listed apart. Unmarked numbers belong to inactive results.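 How the source made its calls: active means every repeat test judged active, meaning a falling signal with potency within twice the top valid dose; inconclusive means repeat tests disagree on the call; inactive means every repeat test inactive, including signal moving upward.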
# Target: Cyclin-dependent kinase 2 (Homo sapiens) (UniProt P24941)
# Assay: inhibition of human CDK2/cyclin A – biochemical, cherry-picked samples, selectivity assay for Dyrk1A inhibitor project, dose response (AID 602127)
# Settings: ADP-Glo luminescence, 60 min; series mostly up to 10 µM; activity change, negative = inhibition: at the top concentration
row,Structure (SMILES),"activity change, negative = inhibition [%]"
1,COc1ccc(C(=O)c2sc(Nc3ccccc3F)nc2N)cc1,10
2,COc1cccc(Nc2nc(-c3ccc(O)cc3)cs2)c1,-12.6
3,Cc1noc(CN(C)c2ncnc3ccc(-c4ccc5c(c4)OCO5)cc23)n1,-6.39
4,c1coc(CCNc2ncnc3ccc(-c4ccc5c(c4)OCO5)cc23)c1,2.36
5,Cc1ccnc(NC(=O)c2cccc(S(=O)(=O)N3CCN(c4ccccc4)CC3)c2)c1,-4.96
6,O=C(CSc1nnnn1-c1ccc(O)cc1)Nc1ccc(N2CCOCC2)c(Cl)c1,-8.88
7,Cc1nc(N)sc1-c1csc(Nc2ccccc2)n1,-2.75
8,c1cncc(-c2nc(NCc3ccco3)c3ccccc3n2)c1,-17.4
9,N#CCSc1nc(Nc2ccc3c(c2)OCO3)c2ccccc2n1,-21.3
10,Cc1cc(NCCCn2ccnc2)n2ncc(-c3ccc(Cl)cc3)c2n1,-12.4
11,O=C(O)COc1ccc(/C=C/c2nc3ccc([N+](=O)[O-])cc3s2)cc1,7.07
12,Cc1ccsc1CN(C)c1ncnc2ccc(-c3ccc(CO)o3)cc12,-20.1
13,CCOC(=O)c1ccc2ncc(C(=O)OCC)c(Nc3ccc(N4CCOCC4)cc3)c2c1,-17.7
14,c1nc(NCC2CCCOC2)c2cc(-c3ccc4c(c3)OCO4)ccc2n1 (centres undefined),-7.3
15,Cc1occc1CNc1ncnc2ccc(-c3ccc4c(c3)OCO4)cc12,-0.879
16,CC(=O)Nc1cccc(NC(=O)c2cc3ccccc3o2)c1,-13.7
17,COc1cccc(Nc2nc(NCCO)c3ccccc3n2)c1,-5.17
18,Clc1cc(Cl)cc(CNc2cc(-c3ccc4c(c3)OCO4)ncn2)c1,-6.93
19,CCCNc1ncnc2ccc(-c3ccc4c(c3)OCO4)cc12,-5.98
